Reference: PubChem BioAssay AID1259415 (National Center for Advancing Translational Sciences (NCATS), 2018)
Values joined by “and” are separate entries in the source; they are usually repeats but may differ in a detail not shown here. Equal values may be shown once. Hit rate of the full screen: of about 410,000 compounds, about 18,000 (4.4%) were called active. Roughly 7% stayed inconclusive and do not appear here. No stated cut-off is given here; in the data, active means activity change below about -60%; inconclusive means no clear call, values can overlap the other calls; inactive means above about -39%. The full list was thinned out, with actives kept by preference. More than one record can exist for a structure, and the calls need not agree.

assay: qHTS Assay for inhibitors of the human cytomegalovirus (HCMV); settings: HFF cells, HCMV-luciferase reporter, 72 h; at 57.5 µM; stronger effect = lower value
Method in brief: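 After 16 h attachment at 37C, HFF cells received test compound and HCMV-luciferase (1 PFU/cell); reporter luminescence read 72 h later, data normalized against buffer-only and known inhibitor Salinomycin.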
On the % scale 0 is the no-effect control and ±100 the full control effect.

Row | SMILES | activity change, negative = inhibition
1 | O=C(CC1C(=O)NCCN1Cc1ccc(-c2ccccc2)cc1)NCc1ccncc1 (stereo not given) | 11.9% (inactive)
2 | O=C(NCCc1ccc(Cl)cc1)c1ccc2c(c1)N(Cc1ccc(F)cc1)C(=O)CS2 | 2.62% (inactive)
3 | O=C(Nc1ncc2c(n1)-c1ccccc1OC2)c1ccc(Cl)cc1 | 16.2% (inactive)
4 | CCCCN(CC)CCCNC(=O)c1nn(C)c2c1CSc1ccccc1-2 | -32.8% (inactive)
5 | CCc1cc2c(cc3c(=O)n(CC(=O)NCc4cccc(Cl)c4)nc(CC)n32)s1 | 34.4% (inactive)
6 | Cc1ccnc(NC(=O)C2CCN(S(=O)(=O)c3c(C)c(C)cc(C)c3C)CC2)c1 | -4.39% (inactive)
7 | Cc1oc(-c2ccccc2)nc1Cn1c(SCc2cccc(C(F)(F)F)c2)nc2cccnc21 | -23.2% (inactive)
8 | Cc1ccc2oc(C(=O)Nc3ccc(S(=O)(=O)N4CCCCCC4)cc3)cc(=O)c2c1 | 5.06% (inactive)
9 | CSc1ccc(CNCCN2CCOCC2)cc1 | 0% (inactive)
10 | CCOC(=O)C1=C(c2ccccc2)N=C2SCC(=O)N2C1c1ccc(O)c(OC)c1 (stereo not given) | 9.04% (inactive)
11 | COCCCNC(=O)c1cccc2c(-c3ccc(O)c(OC)c3)coc12 | 71.3% (inactive)
12 | CC(C)n1ncc2c(C(=O)Nc3ccc(CC#N)cc3)cc(C3CC3)nc21 | 30.4% (inactive)
13 | O=C(NCc1ccco1)c1cccc(-c2ccc3nncn3c2)c1 | 15.7% (inactive)
14 | COc1ccc(-c2nc(S(=O)(=O)c3ccccc3)c(N3CCCCC3)o2)cc1 | -14.3% (inactive)
15 | O=C(Nc1ccccc1Cl)/C(Cl)=C(\Cl)S(=O)c1ccccc1 (stereo not given) | -100% (active)
16 | O=c1c(-c2ccc3c(c2)OCCO3)c(C(F)(F)F)oc2cc(O)cc(O)c12 | -90.6% (active)
17 | Cc1cc(OCC(=O)NCC2(N(C)C)CCCCC2)cc(C)c1Cl | -11.2% (inactive)
18 | CCn1ccnc1CN(C)C(=O)c1cc(COc2ccc(Cl)cc2OC)on1 | 1.37% (inactive)
19 | Cc1cccn2c(=O)c3cc(C(=O)NCCN4CCOCC4)c(=N)n(Cc4cccnc4)c3nc12 | -86% (active)
20 | CCOc1ccc(N2C(=O)CC(N(CCc3ccc(OC)c(OC)c3)C(=S)Nc3ccccc3)C2=O)cc1 (stereo not given) | -67.5% (active)
21 | COc1ccccc1C(=O)Nn1c(-c2cccs2)nc2ccccc2c1=O | -71.7% (active)
22 | Cc1ccc(-c2noc(-c3nnn(-c4cccc(C(F)(F)F)c4)c3N)n2)cc1 | 15.9% (inactive)
23 | COCCNC(=O)CSc1c(C)cnc2c1c(=O)n(C)c(=O)n2C | 8.83% (inactive)

Row | SMILES | activity change, negative = inhibition
24 | COc1ccc(S(=O)(=O)N2CCN(c3ccc(F)cc3)CC2)cc1-c1noc(C)n1 | -18.6% (inactive)
25 | COc1ccccc1OC(C)C(=O)Nc1ccc(S(=O)(=O)Nc2nccs2)cc1 (stereo not given) | -71.4% (active)
26 | OC(COc1ccc(CN2CCSCC2)cc1)CN1CCCCC1 (stereo not given) | 0% (inactive)
27 | Cc1ccc(C)c(N2CCN(C(=O)CN3C(=O)COc4ccc(S(=O)(=O)N5CCCCCC5)cc43)CC2)c1 | -10.9% (inactive)
28 | CCCCOC(=O)CSc1ncnc2sc3c(c12)CCC(C)C3 (stereo not given) | -8.12% (inactive)
29 | Cc1cc(C)cc(OCC(=O)Nc2c(C(=O)c3ccccc3)oc3ccccc23)c1 | 0.353% (inactive)
30 | Cc1nc(S(=O)(=O)c2ccc(Br)cc2)nc2c1CCC2 | 6.93% (inactive)
31 | CC(C)OCCCn1c(SCC(=O)c2ccccc2)nc2c(sc3ccccc32)c1=O | -3.18% (inactive)
32 | COc1ccc(NC(=O)CN(C)C(=O)c2cc(C3CC3)nn2-c2ccccc2)cc1 | -100% (active)
33 | O=C(c1ccccc1)N1CC(=O)N2[C@@H](CO)[C@@H](c3ccc(Br)cc3)[C@@H]2C1 | 14.7% (inactive)
34 | O=C(NN1C(=O)C2CCCCC2C1=O)c1ccco1 (stereo not given) | 3.07% (inactive)
35 | COCC(C)N=CC1=C(O)CC(C)(C)CC1=O (stereo not given) | 36.9% (inactive)
36 | Cc1cc(C)nc(-n2nc(C)cc2NC(=O)c2ccc(F)cc2F)n1 | -89.4% (active)
37 | CN1CCN(Cc2nc3cc(NC(=O)COc4ccc([N+](=O)[O-])cc4)ccc3n2C)CC1 | 18.6% (inactive)
38 | CC1CCN(C(=O)c2ccc3c(c2)NC(=O)CN3)CC1 | -12.7% (inactive)
39 | COc1cccc(NC(=O)CN2C(=O)c3ccccc3Sc3ncccc32)c1 | 35.8% (inactive)
40 | O=C(O)CC(SCC(=O)Nc1ccc(Br)cc1)C(=O)O (stereo not given) | -19% (inactive)
41 | O=C(Nc1ccc(N2CCN(C(=O)c3ccccc3)CC2)c(Cl)c1)c1cccnc1 | -70.9% (active)
42 | Cc1ccc(-c2nn(CCC(=O)Nc3ccc(OC(F)(F)F)cc3)c(=O)c3ccccc23)cc1 | 0.866% (inactive)
43 | CCc1ccc(CNC(=O)c2cc3c(=O)n(CC)c4ccccc4c3s2)cc1 | -16.1% (inactive)
44 | CC1(Cc2cccc(C#N)c2)C(=O)Nc2ccc(-c3cccc(C(F)(F)F)c3)cc21 (stereo not given) | -96.6% (active)
45 | CCOCCN(C=O)c1cccc(OC)c1 | 18% (inactive)
46 | COc1cc2nc(SCC(=O)Nc3ccccc3F)n3nc(-c4ccccc4)nc3c2cc1OC | -6.09% (inactive)

Row | SMILES | activity change, negative = inhibition
47 | CCOC(=O)c1ccc(NC(=O)Cn2c(=O)n(-c3ccc(C)cc3)c(=O)c3c2cnn3C)cc1 | 2.83% (inactive)
48 | CCCCN(CCCNC(=O)c1cc(Nc2ccccc2OC)nc2ccccc12)c1ccccc1 | -9.32% (inactive)
49 | CCn1c(C)c(C)c2cc(C(=O)NCCc3cc(OC)ccc3OC)ccc21 | 0% (inactive)
50 | CC1Cc2ccccc2N1CC(=O)Nc1ccc(S(N)(=O)=O)cc1 (stereo not given) | -32.9% (inactive)
51 | O=C1CN(C(=O)Nc2ccccc2C(F)(F)F)C(c2ccccc2)c2c(sc3c2CCCC3)N1 (stereo not given) | -16.6% (inactive)
52 | Cc1ccc([C@H]2C[C@H](O)[C@@H](n3cc(COC(=O)c4ccccc4)nn3)CN2C(=O)C2CCCCC2)cc1 | 1.46% (inactive)
53 | Cc1cc(Cl)c(S(=O)(=O)NCCC(=O)O)cc1OCC(N)=O | 8.87% (inactive)
54 | Cc1oc2c(c1C(=O)N1CCOCC1)C(=O)c1ccccc1C2=O | -101% (active)
55 | O=C(CSc1oc(-c2ccc(F)cc2)nc1S(=O)(=O)c1ccc(Br)cc1)NC1CCCCC1 | 5.22% (inactive)
56 | COc1ccc(CC(=O)Nc2ccc(-c3nc4ccccc4s3)c(C)c2)cc1 | 52.5% (inactive)
57 | CC1=NN(C(=O)CCCc2ccccc2)C(O)(C(F)(F)F)C1 (stereo not given) | -24.1% (inactive)
58 | CCOc1ccc(N2CC(c3nc4ccccc4n3CCOc3ccc(OC)cc3)CC2=O)cc1 (stereo not given) | 23.3% (inactive)
59 | C/C(=N\NC(=O)c1cccnc1)c1ccc(-n2ccnc2)cc1 | -16.6% (inactive)
60 | Cc1cccc(C(C)C)c1NC(=O)C(NS(=O)(=O)c1cccc2nsnc12)c1ccccc1 (stereo not given) | -12.4% (inactive)
61 | Cc1cccc(C(CC(=O)NCC2(c3ccccc3)CCCC2)c2ccccc2)c1O (stereo not given) | -38.6% (inactive)
62 | Cc1c(NC(=O)C(C)(C)C)cccc1-c1nc2ccccc2s1 | 39.5% (inactive)
63 | Cc1ccc(OCc2nc(C#N)c(N3CCCC3)o2)cc1 | -14.4% (inactive)
64 | Cc1cccn2c(=O)c(/C=C(\C#N)C(N)=O)c(N3CCCCCC3)nc12 | -70.1% (active)
65 | Cc1cccc(N2CCN(C(=O)c3ccc4c(c3)CCN4S(=O)(=O)c3ccccc3)CC2)c1C | -25.8% (inactive)
66 | CC(NCc1nc2ccccc2n1C)C12CC3CC(CC(C3)C1)C2 (stereo not given) | -65.6% (active)
67 | O=C(CCNC(=O)c1ccc(Br)cc1)Nc1cccc(S(=O)(=O)N2CCCCC2)c1 | -23.8% (inactive)
68 | Cc1noc(C)c1CSCC(=O)N(CCC(C)C)c1c(N)n(Cc2ccccc2)c(=O)[nH]c1=O | 4.61% (inactive)
69 | O=S(=O)(c1cccc2nonc12)N1CCN(c2cccc(Cl)c2)CC1 | -25.7% (inactive)

Row | SMILES | activity change, negative = inhibition
70 | Cc1cccc(-n2ncc(C(=O)N3CCC(C)CC3)c2C2CCN(C(=O)OC(C)(C)C)CC2)c1 | 0% (inactive)
71 | COc1ccc(-c2cc(=O)oc3cc(OCC(=O)N(C)C4CCS(=O)(=O)C4)ccc23)cc1 (stereo not given) | 4.48% (inactive)
72 | CCc1ccc(N2C(=O)CN(S(=O)(=O)CC)CC2(C)C(=O)NC2CCCCC2)cc1 (stereo not given) | 0% (inactive)
73 | O=S(=O)(c1ccc(Br)cc1)c1nnn2c1nc(NC1CCCCCC1)c1sccc12 | -2.26% (inactive)
74 | Cc1ccc(SCC(=O)Nc2ccc3oc(-c4ccccc4C)nc3c2)cc1 | 73.5% (inactive)
75 | COC(=O)c1ccc(-c2nc3cc(NC(C)=O)ccc3o2)cc1 | 13.5% (inactive)
76 | CCOc1cccc(NC(=O)CSc2ncc(-c3ccc(Cl)cc3)[nH]2)c1 | -2.16% (inactive)
77 | Cc1cc(-c2n[nH]c(=S)n2/N=C/C(Br)=C/c2ccccc2)n[nH]1 | -95% (active)
78 | CC1=C(c2ccc(C)cc2)S(=O)(=O)NC1=NCCCN1CCN(c2cc(C)ccc2C)CC1 | -96.1% (active)
79 | CCOCCCNC(=O)c1c(NC(=O)Cc2coc3ccc(C)cc23)sc2c1CCC2 | -5.35% (inactive)
80 | CC(=O)NCC(=O)N1CCCC(C(=O)c2ccc3c4c(cccc24)CC3)C1 (stereo not given) | 2.3% (inactive)
81 | CSc1oc(-c2cccs2)nc1S(=O)(=O)c1ccc(Br)cc1 | 29.5% (inactive)
82 | N#Cc1ccc(CSc2nnc3ccccn23)cc1 | -25.8% (inactive)
83 | O=C(NCc1ccccc1Cl)C1CCN(c2ncnc3c2nc2n3CCCCC2)CC1 | 0% (inactive) and -68.9% (active)
84 | COc1ccc(OC)c(CNC(=O)c2c3c(nc4ccccc24)C(=O)N(C2CCCCC2)C3)c1 | 18.7% (inactive)
85 | COc1cc(C(=O)Nc2ccc(OCc3cc(=O)n4ccc(C)cc4n3)cc2)cc(OC)c1OC | 58.3% (inactive)
86 | Cc1cc2oc(C(=O)N(Cc3ccc(Cl)cc3)Cc3ccco3)c(C)c2cc1Cl | -14.8% (inactive)
87 | CCOCCC(=O)Nc1ccc2c(c1)c(=O)n(C)n2-c1ccc2ccccc2c1 | -74.6% (active)
88 | Cc1ccc(S(=O)(=O)CC(=O)Nc2c(C)n(C)n(-c3ccccc3)c2=O)cc1 | 10.8% (inactive)
89 | O=C(CSc1nc2ccccc2nc1Cc1ccccc1)N1CCCCC1 | -18.6% (inactive)
90 | O=C(CCS(=O)(=O)c1ccc2c(c1)NC(=O)CO2)Nc1cccc(C(F)(F)F)c1 | -106% (active)
